In the library only some 10% were active in any assay of this set; here they are far more common.
KB-3-1 cytotox = qHTS assay for MDR1-selective chemotherapeutics: Primary screen using the parental adenocarcinoma cell KB-3-1 | KB-3-1 viability, CellTiter-Glo ATP luminescence, 72 h | Potency, µM (top dose mostly 46.1 µM), actives largely listed as cytotoxic | hit rate 1.4% among 400,000; further: on the % scale 0 is the no-effect control and ±100 the full control effect; nearly all actives have a fitted effect of over 60% in size
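Screening of KB-3-1 cells (DMEM, 10% FBS, phenol-red free) ran from lowest to highest compound concentration; after 72 h at 37 °C viability was read luminescently and curves fitted.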
SW480 rereplic = A quantitative high throughput screen for small molecules that induce DNA re-replication in SW480 colon adenocarcinoma cells. SW480 DNA re-replication, Hoechst DNA content imaging, 48 h. AID 624297, 2012. Potency, µM (top dose mostly 46.1 µM), without a hit: top-dose re-replication activation, usual class: activators. hit rate 1.8% among 340,000; further: % of control where 0% means no effect; nearly all actives have a fitted effect of over 55% in size
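Quantitative HTS format with DMSO vehicle controls; 48 hr drug incubation at 37 C, then 40 min Hoechst staining and scanning imager measurement at 405 nm excitation.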
RORg inh = qHTS for inhibitors of ROR gamma transcriptional activity; Potency, µM (titrated, usually from 53.6 µM), inactives show at the top dose activity change, negative = inhibition, hits mostly inhibitors; Nuclear receptor ROR-gamma (Mus musculus), P51450; Drosophila S2 Gal4-RORgamma UAS-luciferase reporter, 20 h; AID 2551, 2010; hit rate 5.4% among 310,000; further: on the % scale 0 is the no-effect control and ±100 the full control effect; nearly all actives have a fitted effect of over 60% in size
Target sequence (P51450 whole entry, looked up, the tested form may be a part): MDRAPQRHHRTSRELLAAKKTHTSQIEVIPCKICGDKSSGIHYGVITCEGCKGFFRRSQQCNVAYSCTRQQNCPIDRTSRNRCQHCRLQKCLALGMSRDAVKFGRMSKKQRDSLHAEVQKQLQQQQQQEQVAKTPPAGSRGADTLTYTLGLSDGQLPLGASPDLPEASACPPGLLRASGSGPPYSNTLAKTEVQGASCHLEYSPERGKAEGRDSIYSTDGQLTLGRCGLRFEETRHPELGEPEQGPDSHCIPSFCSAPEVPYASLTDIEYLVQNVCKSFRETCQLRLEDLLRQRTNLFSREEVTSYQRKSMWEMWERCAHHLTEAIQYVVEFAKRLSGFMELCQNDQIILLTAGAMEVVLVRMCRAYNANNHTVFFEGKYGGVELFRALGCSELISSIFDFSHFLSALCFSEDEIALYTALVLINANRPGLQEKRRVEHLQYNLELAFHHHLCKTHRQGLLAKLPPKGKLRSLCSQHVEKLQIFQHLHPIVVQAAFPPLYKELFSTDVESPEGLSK
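Schneider cells (Drosophila), stable Gal4 DBD–ROR gamma + UAS-luc; 1 hr cmpd preincubation; Cu2+ induction 700 uM final; 20 hr ambient; luminescence.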
KB-V1 MDR tox = qHTS assay for MDR1-selective chemotherapeutics: Primary screen using the drug-selected MDR subline cells KB-V1 | KB-V1 MDR cells viability, CellTiter-Glo, 72 h | Potency, µM (highest dose often 46.1 µM), hits mostly cytotoxic | hit rate 3.4% among 400,000; further: on the % scale 0 is the no-effect control and ±100 the full control effect; nearly all actives have a fitted effect of over 60% in size
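KB-V1, DMEM (no phenol red) + 10% FBS; cpd pin-transferred, titration series; 72 h, 37 degrees C; CellTiter-Glo, luminescence. Data normalized, curve-fit.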
MCF10A rereplic = A quantitative high throughput screen for small molecules that induce DNA re-replication in MCF 10a normal breast cells; AID 624296, 2012; hit rate 2.9% among 350,000; Potency, µM (titrated, usually from 46.1 µM), without a hit: top-dose activity, positive = re-replication, actives largely listed as activators; MCF 10A DNA re-replication, Hoechst nuclear intensity, 48 h; further: % of control where 0% means no effect; nearly all actives have a fitted effect of over 50% in size
Gal4-VP16 FLuc = VP16 counterscreen qHTS for inhibitors of ROR gamma transcriptional activity. Drosophila S2 Gal4-VP16 UAS-luciferase, luminescence, 20 h. hit rate 3.5% among 310,000. Potency, µM (highest dose often 53.6 µM), for inactives: top-dose activity, negative = inhibition, hits mostly inhibitors. AID 2546, 2010;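 further: Gal4-VP16 expression switched on by copper sulfate through the metallothionein promoter; on the % scale 0 is the no-effect control and ±100 the full control effect; nearly all actives have a fitted effect of over 50% in size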
* = called active by the depositor; i = inactive; ? = inconclusive; . = no result shown; [ ] = dose if it differs, or a comment. The call rests on the fitted dose curve; in most records, active means well fitted curve in the direction sought with a large enough effect; inconclusive means small, poorly fitted or top-dose-only effect, or another doubt; inactive means no such curve, though single readings can be large; an effect the other way counts as inactive or inconclusive. Potency means the concentration at half of the fitted maximal effect.

SMILES | KB-3-1 cytotox | SW480 rereplic | RORg inh | KB-V1 MDR tox | MCF10A rereplic | Gal4-VP16 FLuc
Cc1ccc(C(=O)NCCC(C)C)cc1NC(=O)c1nsc2ccccc12 | i | . | . | i | . | .
Cc1c(Cl)cccc1NC(=O)c1cc2sccc2n1Cc1ccc(F)cc1 | i | . | . | i | . | .
N#Cc1ccc(C(=O)Nc2ccc(Cl)c(-c3nc4cc(Cl)ccc4o3)c2)c(F)c1 | i | . | . | i | . | .
CC(C)NC(=S)N=Nc1c(O)[nH]c2ccc(C(C)C)cc12 | i | -40% | 5µM* | ? | 4% | 4.5µM*
Cc1nn(-c2ccccc2)c(C)c1NC(=O)COC(=O)c1ccccc1 | i | -21% | . | ? | 1% | .
CS(=O)(=O)/C(C#N)=C/c1c(-c2ccccc2)nc2n1CCS2 | i | -21% | 0% | i | -6% | 5%
COc1ccc(-c2cc(C(F)(F)F)n3nc(C(=O)N(C)Cc4ccccc4)cc3n2)cc1OC | i | 21µM* | 15% | ? | ? | -24%
CC(C)C(=O)NNC(=O)CN1CCN(c2nc(-c3ccccc3)cs2)CC1 | i | -1% | 3% | i | 9% | 0%
COCCn1c(C)cc(C2=NNC(=Nc3ccccc3)SC2)c1C | i | 3%[9.22 µM] | -3% | i | 10% | 5%
CC1(C)CC(=O)C(C(C2=C(O)CC(C)(C)CC2=O)c2ccc(Br)s2)C(=O)C1 (configuration not stated) | ? | ? | ? | 21µM* | 13µM* | 10µM*
COc1ccccc1NC(=O)CC(=O)CSc1nnc(-c2ccc(C)cc2)n1-c1ccccc1 | i | -65% | 7.1µM* | 13µM* | -2% | 10µM*
CCOC(=O)c1c(-c2ccccc2)csc1NC(=O)c1cc(-c2cccc(OC)c2)on1 | i | . | . | i | . | .
O=C(O)CNC(=O)[C@@H](CS)Cc1ccccc1 | . | . | -2%[16.9 µM] | . | . | -2%[17 µM]
CN(Cc1c(C(=O)N/N=C/c2ccccc2)nnn1-c1nonc1N)c1ccccc1 | i | 1% | -33% | i | 7% | 3%
COC(=O)c1ccccc1NC(=O)CN1CCC(n2nnc3cc(C(F)(F)F)ccc32)CC1 | ? | 1% | -14% | 4.1µM* | ? | -3%
C=CCn1c(C)cc(C2=NNC(=NCc3ccccc3)SC2)c1C | ? | ? | 23% | 9.2µM* | ? | -5%[10 µM]
Brc1ccc(-c2csc3[n+]2CCCCC3)cc1 | ? | -2% | -7% | ? | 16% | 0%
C=CCNC1=C(Cl)C(=O)N(Cc2ccccc2)C1=O | i | -22% | 9% | i | -37% | -3%
CC(C)(C)N1CC(C(=O)Nc2ccc(C(N)=O)cc2)CC1=O (configuration not stated) | ? | . | . | i | . | .
COc1ccc(O)c(/C=N\NC(=O)CCn2nnc3ccccc32)c1 | i | ? | 8.9µM* | i | ? | 2.8µM*
CCn1c(-c2nn(-c3ccc(C)cc3)ccc2=O)n[nH]c1=S | i | -44% | -22% | i | -9% | -18%
c1ccc(N2CCN(c3ncnc4c3oc3ccccc34)CC2)cc1 | i | -3% | 0% | 16µM* | 3% | -7%
Cc1ccc(C(=O)c2oc3ccccc3c2NC(=O)c2cc(-c3ccc(Cl)cc3)on2)cc1 | i | . | . | i | . | .
O=C(NC(=S)Nc1cccc(Cl)c1N1CCCCC1)c1ccc2c(c1)OCCO2 | i | ? | 2.5µM* | 15µM* | 4.6µM* | 4.5µM*
c1ccc(CNc2c(-c3cccc(SC4CCCCC4)c3)nc3ccccn23)cc1 | i | 6.5µM* | . | i | 18µM* | .
SMILES | KB-3-1 cytotox | SW480 rereplic | RORg inh | KB-V1 MDR tox | MCF10A rereplic | Gal4-VP16 FLuc
COc1cc(-c2nc3ccccc3s2)ccc1O | i | -5% | -7% | i | 0% | -10%
Cc1c(CCC(=O)NCC(=O)NCC(=O)O)c(=O)oc2cc3oc4c(c3cc12)CCCC4 | i | ? | -24% | i | 0% | -12%
Cc1onc(-c2c(F)cccc2Cl)c1C(=O)Nc1cccc2nsnc12 | 18µM* | 16µM* | 0% | 18µM* | ? | 0%
C/C(CCC(=O)OC[C@@H]1O[C@H](C#Cc2ccccc2)C=C[C@@H]1Oc1ccc(C)cc1)=N/O[C@@H](C)CN1CCCCc2nc(C)c(C)cc21 | . | . | 0%[10 µM] | . | . | 4%[10 µM]
CNC(=O)N(O)C1N(/N=C/c2cc(Br)ccc2O)C(=S)SC1(C)C (configuration not stated) | i | -3% | 16µM* | i | 1% | ?
O=[N+]([O-])c1ccc(/C=N/Nc2nc(N3CCCCCC3)nc(N3CCCCCC3)n2)o1 | 6.5µM* | ? | 11µM* | ? | ? | ?
COc1ccc(CNC(=O)C2CCCN(C(=O)Nc3ccc(OC)cc3)C2)cc1 (configuration not stated) | i | -1% | -3% | i | 5% | 9%
Cc1ccc(/C=N/n2c(-c3cccc(Cl)c3)n[nH]c2=S)o1 | i | -3% | 5µM* | i | 3% | ?
O=C(CCC(=O)Nc1ccccc1Cl)NNC(=S)Nc1ccccc1C(F)(F)F | . | -2% | 7.9µM* | . | 6% | ?
Cc1noc(C)c1CSCC(=O)N1CCN(c2ccc(F)cc2)CC1 | ? | -12% | ? | 2.9µM* | -1% | ?
O=S(=O)(Nc1ccc(-c2ccc(N3CCCCCC3)nn2)cc1)c1ccc(C(F)(F)F)cc1 | i | . | . | ? | . | .
CCCS(=O)(=O)c1c(S(=O)(=O)CCC)c2cc(CC)ccn2c1C(=O)c1ccc(Cl)cc1 | i | . | . | i | . | .
Cc1cc(C=CC#N)cc(C)c1Nc1nc(Nc2ccc3c(c2)OCO3)c2[nH]cnc2n1 | 18µM* | . | . | ? | . | .
COc1cccc(/C=N/NC(=O)C(=O)Nc2ccccc2OC(F)(F)C(F)F)c1 | i | -2% | -29% | i | ? | -25%
CC(C)CN(CC(C)C)C1=N/C(=C\c2ccco2)C(=O)N1c1ccccc1 | i | ? | 7% | i | 15µM* | -14%
CCCC(=O)NC(c1ccc(Cl)cc1Cl)c1ccc2cccnc2c1O (configuration not stated) | ? | 0.65µM* | 5.6µM* | i | ? | 2µM*
CN1CCN(NC(=O)c2cc(-c3ccccn3)nc3ccccc23)CC1 | i | 1% | -7% | i | 1% | 3%
Cc1ccc(C(=O)Nc2ncn[nH]2)cc1 | i | -2% | ? | i | 0% | 13µM*

Screening results: PubChem BioAssay, National Center for Advancing Translational Sciences (NCATS)
